Measured potencies and affinities stand elsewhere. Activity calls are given as the source filed them.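 How the source made its calls: active means every replicate test called active, each showing a drop in signal with a fitted potency within twice the top tested dose; inconclusive means tests disagree, or fits are weak, flat midrange or poor; inactive means every test flat, rising or fitted past the limit.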
Assay: lung carcinoma cell viability loss – CellTiter-Glo luminescence, dry powder, set 18, cytotoxicity control, dose response (AID 1117290)
Settings: A549 viability, CellTiter-Glo ATP luminescence, 72 h; series mostly up to 26 µM; activity change, negative = cytotoxicity: at the top concentration

SMILES	outcome	activity change, negative = cytotoxicity
COc1ccc(C(=O)O)cc1S(=O)(=O)Nc1cc(C(F)(F)F)ccc1N1CCCCC1	inactive	
O=S(=O)(Nc1cc(C(F)(F)F)ccc1N1CCCCC1)c1ccc(Br)cc1		-10.4% (inactive)
COc1ccc(C(=O)Nc2cc(F)ccc2N2CCCCC2)cc1S(=O)(=O)O		-18.2% (inactive)
CC(=O)N1CCN(C(=O)C2(NC(=O)Nc3cccc(F)c3)CCCCC2)CC1		-10.3% (inactive)
Cc1ccc(NC(=O)NC2(C(=O)N3CCOCC3)CCCCC2)cc1		-4.37% (inactive)
COc1ccc(C2=NN(c3ccc(C(=O)O)cc3)C(c3ccc(OC)c(OC)c3)C2)cc1 (stereo unspecified)		-11.2% (inactive)
N#Cc1ccc(S(=O)(=O)Nc2cc(C(F)(F)F)ccc2N2CCCCC2)cc1		-14.7% (inactive)
CC(=O)N1CCN(C(=O)C2(NC(=O)NCCc3ccccc3)CCCCC2)CC1		-20.8% (inactive)
COc1ccc(C(=O)Nc2cc(C(F)(F)F)ccc2N2CCOCC2)cc1S(=O)(=O)O		-6.57% (inactive)
COc1ccc(C(=O)O)cc1S(=O)(=O)Nc1ccc(N2CCCCC2)cc1C(F)(F)F		-6.22% (inactive)
CC(=O)N1CCN(C(=O)C2(NC(=O)Nc3ccc(F)cc3)CCCC2)CC1		-13.4% (inactive)
COc1ccc(C(=O)O)cc1S(=O)(=O)Nc1cc(C(F)(F)F)ccc1N1CCOCC1		-18.6% (inactive)
NC(=NCCc1c[nH]c2ccccc12)NS(=O)(=O)c1cc(F)ccc1F		-1.23% (inactive)
CC(=O)N1CCN(C(=O)[C@@H]2CCN2C(=O)Nc2ccc(C)cc2)CC1		-11.2% (inactive)
COc1ccc(C(=O)O)cc1S(=O)(=O)Nc1cc(C(F)(F)F)ccc1N1CCN(C(C)=O)CC1		-10.6% (inactive)
CC(=O)N1CCN(C(=O)C2(NC(=O)Nc3ccc(C(C)C)cc3)CCCC2)CC1		-7.13% (inactive)
COc1ccc(C(=O)Nc2cc(C(F)(F)F)ccc2N2CCCC2)cc1S(=O)(=O)O		-14.3% (inactive)
CC(=O)N1CCN(C(=O)C2(NC(=O)Nc3ccc(C)cc3)CC2)CC1		-14.1% (inactive)
CC(=O)N1CCN(C(=O)C2(NC(=O)Nc3ccc(C(F)(F)F)cc3)CCCC2)CC1		-19.7% (inactive)
Cn1cnc(S(=O)(=O)Nc2cc(C(F)(F)F)ccc2N2CCCCC2)c1		17.9% (inactive)
CC(=O)N1CCN(C(=O)C2(NC(=O)Nc3ccccc3F)CCCCC2)CC1	inactive	
Cc1ccccc1S(=O)(=O)Nc1cc(C(F)(F)F)ccc1N1CCCCC1		-9.98% (inactive)
CC(=O)N1CCN(C(=O)C2CCCN2C(=O)Nc2ccc(C)cc2)CC1 (stereo unspecified)		-7.47% (inactive)
CC(=O)N1CCN(C(=O)C2(NC(=O)NC(C)(C)C)CCCCC2)CC1		-7.42% (inactive)
O=S(=O)(Nc1cc(C(F)(F)F)ccc1N1CCCCC1)c1ccc(F)cc1		-15.4% (inactive)
CC(=O)N1CCN(C(=O)C2(NC(=O)Nc3ccc(F)cc3)CCCCC2)CC1		-14.3% (inactive)

From PubChem BioAssay AID1117290 (Broad Institute, 2014)
